From the supplement of paper PMC10849652
The full data set covers some 8,800 targets. This sample favours those with a hit. About 0.5% of all pairs of compound and target were hits.

Key:
Test in all cases: log2 fold change, soluble protein after heating vs DMSO (PISA); higher = thermal stabilisation; K562 lysate, 10 uM; active = over 0.2 and 3.5 SD of the protein, either way, in both replicates (recomputed)
erlotinib = compound: C#Cc1cccc(Nc2ncnc3cc(OCCOC)c(OCCOC)cc23)c1 [erlotinib]
In short: (§1)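 Values give the log-two fold change in thermal stability against solvent controls, from duplicates. Crude K562 extract at 1 mg/mL protein, made by dounce homogenisation in PBS pH 7.4 with 1 mM MgCl2, was treated with 10 μM compound for 30 min. After 3 min heating across 48°C-58°C, aliquots were pooled, adjusted to 0.5% NP-40 at 4°C and centrifuged at 21,000xg for 90 min. The supernatant was measured by TMTpro 16plex LC-MS/MS with channel sums equalised.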

[1] = compound: C/C(=N\NC(=O)C1=CC(=CC=C1)S(=O)(=O)N2CCOCC2)/C3=C(C=CC(=C3)Cl)O
In short: as §1

[2] = compound: C1=CC(=CC=C1C2=NC3=C(N2)C=C(C=C3)C(=O)N)OC4=CC=C(C=C4)Cl
In short: as §1

[3] = compound: C1=CC2=C(C=CC(=C2)/C=C\3/C(=O)NC(=NCC4=CC=CS4)S3)N=C1
In short: as §1

[4] = compound: C1=CC2=NC=CN=C2C=C1/C=C/3\C(=O)NC(=O)S3
In short: as §1

[5] = compound: C1=CC=C(C=C1)C2=NC(=C(N2)C3=CC=NC=C3)C4=CC(=C(C=C4)Cl)O
In short: as §1

[6] = compound: C1=CC=C2C(=C1)C3=NNC4=CC=CC(=C43)C2=O
In short: as §1

[7] = compound: C1CCN(C1)C(=O)NC2=CC=CC(=C2)NC3=NC=C(C(=N3)NCCC4=CN=CN4)Br
In short: as §1

[8] = compound: C1CN(CCC1(CC2=CC=C(C=C2)Cl)N)C3=NC=NC4=C3C=CN4
In short: as §1

IRAK-1-4 Inhibitor I = compound: C1COCCN1CCN2C3=CC=CC=C3N=C2NC(=O)C4=CC(=CC=C4)[N+](=O)[O-] [IRAK-1-4 Inhibitor I]
In short: as §1

ibrutinib = compound: C=CC(=O)N1CCC[C@@H](n2nc(-c3ccc(Oc4ccccc4)cc3)c3c(N)ncnc32)C1 [ibrutinib]
In short: as §1

[9] = compound: CC(=O)c1cnc2ccc(-c3cc(Cl)c(O)c(Cl)c3)nc2c1N[C@H]1CC[C@H](CN(C)C)CC1
In short: as §1

ralimetinib = compound: CC(C)(C)Cn1c(N)nc2ccc(-c3[nH]c(C(C)(C)C)nc3-c3ccc(F)cc3)nc21 [ralimetinib]
In short: as §1

[10] = compound: CC(C)(O)CC(=O)NCCn1ccc2ncnc(Nc3ccc(Oc4cccc(C(F)(F)F)c4)c(Cl)c3)c21
In short: as §1

[11] = compound: CC(C)C1=C2N=C(C=C(N2N=C1)NCC3=CC=CC=C3)NCCCCCCN
In short: as §1

[12] = compound: CC1=C(C(CC(=O)N1)C2=CC=C(C=C2)C(F)(F)F)C(=O)NC3=C(C=C4C(=C3)C=NN4)F
In short: as §1

[13] = compound: CC1=C(C2=C(C=C1)C(=O)C3=CC=CC=C3N2CCCN)C
In short: as §1

[14] = compound: CC1=C(C=C(C=C1)NC(=O)C2=CC(=CC=C2)C(C)(C)C#N)NC3=CC4=C(C=C3)N=CN(C4=O)C
In short: as §1

[15] = compound: CC1=C(C=C(C=C1)NC(=O)C2=CC(=CC=C2)N(C)C)NC(=O)C3=CC=C(C=C3)O
In short: as §1

[16] = compound: CC1=CC=C(C=C1)SC2=C3C=C(SC3=CN=C2)C(=O)N
In short: as §1

Measured: log2 fold change

HSPA14 (UniProt Q0VDF9)
UniProt Q0VDF9, sequence (Q0VDF9 whole entry, looked up): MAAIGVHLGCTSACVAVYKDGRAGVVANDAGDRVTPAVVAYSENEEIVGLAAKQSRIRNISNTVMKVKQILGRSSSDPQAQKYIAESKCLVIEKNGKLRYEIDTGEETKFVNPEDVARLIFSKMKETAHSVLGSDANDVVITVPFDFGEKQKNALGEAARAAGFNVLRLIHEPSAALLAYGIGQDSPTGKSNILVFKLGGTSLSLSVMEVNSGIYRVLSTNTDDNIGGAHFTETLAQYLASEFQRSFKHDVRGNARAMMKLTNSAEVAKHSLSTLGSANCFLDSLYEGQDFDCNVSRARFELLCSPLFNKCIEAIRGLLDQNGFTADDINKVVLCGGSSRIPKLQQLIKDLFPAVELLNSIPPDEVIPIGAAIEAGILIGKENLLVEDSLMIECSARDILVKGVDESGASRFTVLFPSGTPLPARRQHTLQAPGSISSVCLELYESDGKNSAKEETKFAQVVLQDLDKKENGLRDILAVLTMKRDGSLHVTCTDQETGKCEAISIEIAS
inactive: erlotinib 0.014 | [1] 0.025 | [2] -0.009 | [3] 0.009 | [4] 0.012 | [5] 0.049 | [6] -0.035 | [7] 0.018 | [8] 0.014 | IRAK-1-4 Inhibitor I 0.003 | ibrutinib 0.004 | [9] -0.008 | ralimetinib 0.009 | [10] -0.013 | [11] -0.032 | [12] -0.02 | [13] -0.009 | [14] -0.012 | [15] 0.033 | [16] 0.004

HMBOX1 isoform 5 (UniProt Q6NT76)
UniProt Q6NT76, sequence (Q6NT76 whole entry, looked up): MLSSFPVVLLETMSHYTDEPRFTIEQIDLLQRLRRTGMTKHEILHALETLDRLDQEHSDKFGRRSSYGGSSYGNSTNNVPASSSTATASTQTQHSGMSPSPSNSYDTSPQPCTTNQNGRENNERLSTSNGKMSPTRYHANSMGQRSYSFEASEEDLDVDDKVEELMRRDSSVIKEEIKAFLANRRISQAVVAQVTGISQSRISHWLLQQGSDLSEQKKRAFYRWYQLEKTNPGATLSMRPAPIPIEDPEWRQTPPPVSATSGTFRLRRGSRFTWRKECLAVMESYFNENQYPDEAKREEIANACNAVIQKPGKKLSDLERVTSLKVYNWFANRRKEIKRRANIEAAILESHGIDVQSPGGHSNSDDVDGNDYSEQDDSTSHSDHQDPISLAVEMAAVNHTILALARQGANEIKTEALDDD
inactive: erlotinib 0.045 | [1] -0.094 | [2] -0.004 | [3] 0.026 | [4] -0.037 | [5] -0.004 | [6] -0.057 | [7] -0.028 | [8] 0.004 | IRAK-1-4 Inhibitor I -0.009 | ibrutinib 0.051 | [9] 0.021 | ralimetinib 0.026 | [10] 0.007 | [11] 0.072 | [12] -0.014 | [13] 0.052 | [14] 0.015 | [15] 0.005 | [16] 0.054

KBTBD4 isoform 2 (UniProt Q9NVX7)
inactive: erlotinib 0.09 | [1] 0.013 | [2] 0.036 | [3] 0.013 | [4] -0.096 | [5] 0.016 | [6] -0.073 | [7] -0.028 | [8] 0.013 | IRAK-1-4 Inhibitor I -0.017 | ibrutinib 0.051 | [9] -0.026 | ralimetinib -0.069 | [10] 0.009 | [11] -0.039 | [12] -0.156 | [13] -0.045 | [14] 0.142 | [15] -0.014 | [16] 0.031

KDM1A (UniProt O60341)
inactive: erlotinib -0.005 | [1] 0.106 | [2] 0.021 | [3] 0 | [4] -0.006 | [5] -0.019 | [6] -0.071 | [7] -0.019 | [8] -0.009 | IRAK-1-4 Inhibitor I -0.003 | ibrutinib 0.007 | [9] -0.011 | ralimetinib 0.018 | [10] -0.016 | [11] 0.019 | [12] -0.004 | [13] 0.003 | [14] -0.004 | [15] 0.044 | [16] 0.003

GLUL (UniProt P15104)
inactive: erlotinib -0.003 | [1] 0.032 | [2] -0.002 | [3] 0.029 | [4] -0.03 | [5] 0.005 | [6] 0.007 | [7] 0.013 | [8] 0.017 | IRAK-1-4 Inhibitor I -0.017 | ibrutinib 0.031 | [9] 0.004 | ralimetinib 0.006 | [10] -0.002 | [11] -0.008 | [12] 0.026 | [13] 0.023 | [14] -0.117 | [15] -0.011 | [16] 0.031

INPP4A (UniProt Q96PE3)
inactive: erlotinib 0.002 | [1] 0.007 | [2] 0.017 | [3] -0.005 | [4] -0.023 | [5] 0.099 | [6] 0.069 | [7] -0.018 | [8] -0.051 | IRAK-1-4 Inhibitor I 0.066 | ibrutinib -0.166 | [9] 0.001 | ralimetinib 0.061 | [10] -0.013 | [11] -0.034 | [12] 0.02 | [13] -0.086 | [14] 0.022 | [15] -0.053 | [16] -0.025

HECTD3 (UniProt Q5T447)
UniProt Q5T447, sequence (Q5T447 whole entry, looked up): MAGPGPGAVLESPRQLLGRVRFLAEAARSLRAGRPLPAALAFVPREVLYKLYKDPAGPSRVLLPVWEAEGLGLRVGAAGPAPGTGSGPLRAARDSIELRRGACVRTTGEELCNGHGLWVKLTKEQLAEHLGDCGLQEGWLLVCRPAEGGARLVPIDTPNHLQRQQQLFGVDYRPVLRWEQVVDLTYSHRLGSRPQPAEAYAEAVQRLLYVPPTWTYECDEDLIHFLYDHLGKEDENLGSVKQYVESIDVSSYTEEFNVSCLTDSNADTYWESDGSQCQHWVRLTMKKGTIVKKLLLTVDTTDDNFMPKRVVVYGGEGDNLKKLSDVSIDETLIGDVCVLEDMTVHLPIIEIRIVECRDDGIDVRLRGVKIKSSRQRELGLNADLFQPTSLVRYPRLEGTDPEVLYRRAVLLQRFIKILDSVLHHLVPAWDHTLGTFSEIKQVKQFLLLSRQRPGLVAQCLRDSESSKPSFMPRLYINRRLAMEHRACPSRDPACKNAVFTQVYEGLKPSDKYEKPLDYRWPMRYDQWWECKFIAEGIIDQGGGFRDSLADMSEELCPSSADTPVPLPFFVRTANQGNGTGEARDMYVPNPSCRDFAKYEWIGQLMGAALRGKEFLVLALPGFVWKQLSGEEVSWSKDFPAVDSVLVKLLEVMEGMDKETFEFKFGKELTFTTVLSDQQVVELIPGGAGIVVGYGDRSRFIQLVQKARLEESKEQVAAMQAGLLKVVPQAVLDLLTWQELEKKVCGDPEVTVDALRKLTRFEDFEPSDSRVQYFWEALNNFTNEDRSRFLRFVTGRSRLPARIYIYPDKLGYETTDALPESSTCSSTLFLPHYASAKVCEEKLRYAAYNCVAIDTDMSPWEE
inactive: erlotinib 0.027 | [1] 0 | [2] -0.005 | [3] 0.008 | [4] 0.022 | [5] 0.018 | [6] -0.008 | [7] -0.028 | [8] -0.026 | IRAK-1-4 Inhibitor I 0.008 | ibrutinib 0.054 | [9] 0.019 | ralimetinib 0.037 | [10] -0.027 | [11] -0.022 | [12] -0.043 | [13] 0.022 | [14] -0.014 | [15] 0.002 | [16] 0.011

HNRNPH2 (UniProt P55795)
inactive: erlotinib -0.035 | [1] 0.112 | [2] 0.028 | [3] -0.047 | [4] 0.02 | [5] 0.038 | [6] -0.015 | [7] 0.01 | [8] -0.013 | IRAK-1-4 Inhibitor I 0 | ibrutinib 0.017 | [9] 0 | ralimetinib -0.03 | [10] -0.023 | [11] -0.01 | [12] 0.056 | [13] 0.024 | [14] 0.081 | [15] 0.053 | [16] 0.029

HARS (UniProt P12081)
UniProt P12081, sequence (P12081 whole entry, looked up): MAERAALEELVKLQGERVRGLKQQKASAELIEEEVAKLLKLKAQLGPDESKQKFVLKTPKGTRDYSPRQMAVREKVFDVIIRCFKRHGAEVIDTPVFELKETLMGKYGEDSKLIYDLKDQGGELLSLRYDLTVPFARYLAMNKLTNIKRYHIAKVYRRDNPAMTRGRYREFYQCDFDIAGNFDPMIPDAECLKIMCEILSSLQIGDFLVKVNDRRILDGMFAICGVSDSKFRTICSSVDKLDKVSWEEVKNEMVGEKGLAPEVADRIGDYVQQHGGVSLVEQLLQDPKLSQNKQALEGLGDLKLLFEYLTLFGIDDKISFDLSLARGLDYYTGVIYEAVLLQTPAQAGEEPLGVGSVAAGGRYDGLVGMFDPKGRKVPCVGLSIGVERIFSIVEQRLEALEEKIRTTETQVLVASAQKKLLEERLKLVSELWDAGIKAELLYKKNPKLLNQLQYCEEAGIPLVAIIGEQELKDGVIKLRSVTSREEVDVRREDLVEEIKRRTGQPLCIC
inactive: erlotinib -0.034 | [1] 0.006 | [2] -0.002 | [3] 0.021 | [4] -0.036 | [5] -0.005 | [6] 0.019 | [7] -0.016 | [8] 0.001 | IRAK-1-4 Inhibitor I -0.002 | ibrutinib -0.049 | [9] 0.022 | ralimetinib -0.002 | [10] 0.015 | [11] -0.039 | [12] -0.015 | [13] 0.008 | [14] 0.005 | [15] 0.008 | [16] 0.005

HDAC2 (UniProt Q92769)
UniProt Q92769, sequence (Q92769 whole entry, looked up): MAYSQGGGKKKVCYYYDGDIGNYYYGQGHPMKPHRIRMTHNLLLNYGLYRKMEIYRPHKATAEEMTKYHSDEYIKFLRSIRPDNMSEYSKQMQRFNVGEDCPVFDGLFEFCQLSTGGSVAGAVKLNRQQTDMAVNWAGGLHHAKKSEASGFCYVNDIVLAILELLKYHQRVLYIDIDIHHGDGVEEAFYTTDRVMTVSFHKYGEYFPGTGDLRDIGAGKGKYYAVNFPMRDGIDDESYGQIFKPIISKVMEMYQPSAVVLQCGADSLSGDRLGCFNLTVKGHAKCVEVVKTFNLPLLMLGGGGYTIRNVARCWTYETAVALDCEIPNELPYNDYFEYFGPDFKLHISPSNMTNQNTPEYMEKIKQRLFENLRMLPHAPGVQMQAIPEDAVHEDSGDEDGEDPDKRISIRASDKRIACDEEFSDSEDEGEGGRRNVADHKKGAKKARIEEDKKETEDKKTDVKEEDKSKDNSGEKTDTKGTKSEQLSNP
inactive: erlotinib -0.02 | [1] 0.021 | [2] -0.001 | [3] 0.012 | [4] -0.013 | [5] -0.004 | [6] -0.009 | [7] -0.013 | [8] -0.001 | IRAK-1-4 Inhibitor I -0.017 | ibrutinib 0 | [9] -0.008 | ralimetinib -0.005 | [10] -0.029 | [11] -0.001 | [12] -0.013 | [13] -0.01 | [14] -0.025 | [15] -0.016 | [16] -0.013

HELQ (UniProt Q8TDG4)
UniProt Q8TDG4, sequence (Q8TDG4 whole entry, looked up): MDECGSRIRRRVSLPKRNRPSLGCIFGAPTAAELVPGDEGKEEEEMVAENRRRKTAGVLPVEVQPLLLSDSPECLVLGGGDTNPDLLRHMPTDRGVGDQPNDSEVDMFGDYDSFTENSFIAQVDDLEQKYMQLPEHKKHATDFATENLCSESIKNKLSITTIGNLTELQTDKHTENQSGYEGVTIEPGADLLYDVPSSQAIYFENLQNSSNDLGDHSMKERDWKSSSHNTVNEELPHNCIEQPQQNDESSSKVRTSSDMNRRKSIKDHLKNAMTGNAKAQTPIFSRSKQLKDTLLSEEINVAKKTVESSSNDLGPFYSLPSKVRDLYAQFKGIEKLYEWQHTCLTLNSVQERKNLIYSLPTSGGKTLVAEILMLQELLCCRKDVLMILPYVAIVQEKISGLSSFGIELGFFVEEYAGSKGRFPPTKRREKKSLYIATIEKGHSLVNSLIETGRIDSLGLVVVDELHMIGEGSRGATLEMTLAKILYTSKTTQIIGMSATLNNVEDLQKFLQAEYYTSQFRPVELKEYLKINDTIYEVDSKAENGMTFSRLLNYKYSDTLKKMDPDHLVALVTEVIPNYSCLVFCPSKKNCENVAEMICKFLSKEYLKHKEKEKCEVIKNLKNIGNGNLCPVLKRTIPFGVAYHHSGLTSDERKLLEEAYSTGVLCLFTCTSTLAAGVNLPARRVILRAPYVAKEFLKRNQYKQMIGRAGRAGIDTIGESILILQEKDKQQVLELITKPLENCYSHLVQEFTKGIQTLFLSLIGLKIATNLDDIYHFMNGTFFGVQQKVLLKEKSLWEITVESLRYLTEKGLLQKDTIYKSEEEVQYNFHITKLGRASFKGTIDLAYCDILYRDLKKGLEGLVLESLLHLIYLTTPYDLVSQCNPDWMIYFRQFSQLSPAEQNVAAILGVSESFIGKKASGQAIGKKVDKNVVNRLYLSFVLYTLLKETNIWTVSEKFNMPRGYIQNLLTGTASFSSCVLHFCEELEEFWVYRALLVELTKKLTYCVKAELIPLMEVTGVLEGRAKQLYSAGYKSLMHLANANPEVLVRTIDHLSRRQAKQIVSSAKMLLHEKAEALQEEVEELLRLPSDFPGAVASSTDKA
inactive: erlotinib -0.029 | [1] -0.023 | [2] 0.044 | [3] 0.07 | [4] 0.019 | [5] 0.004 | [6] 0.077 | [7] 0.056 | [8] 0.064 | IRAK-1-4 Inhibitor I -0.033 | ibrutinib 0.054 | [9] 0.072 | ralimetinib -0.007 | [10] -0.017 | [11] -0.012 | [12] 0.203 | [13] 0.003 | [14] -0.036 | [15] 0.046 | [16] -0.002

HMGN5 (UniProt P82970)
UniProt P82970, sequence (P82970 whole entry, looked up): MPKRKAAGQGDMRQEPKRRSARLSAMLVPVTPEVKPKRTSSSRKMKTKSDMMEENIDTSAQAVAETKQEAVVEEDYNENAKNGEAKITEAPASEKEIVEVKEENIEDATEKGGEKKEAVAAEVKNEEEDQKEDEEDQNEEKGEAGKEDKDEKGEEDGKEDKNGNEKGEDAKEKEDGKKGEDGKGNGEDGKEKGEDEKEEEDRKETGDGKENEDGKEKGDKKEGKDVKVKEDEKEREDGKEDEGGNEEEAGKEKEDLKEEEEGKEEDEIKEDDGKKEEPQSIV
inactive: erlotinib 0.013 | [1] -0.122 | [2] 0.052 | [3] 0.021 | [4] -0.002 | [5] -0.013 | [6] 0.024 | [7] 0.067 | [8] 0.024 | IRAK-1-4 Inhibitor I 0.007 | ibrutinib -0.035 | [9] -0.012 | ralimetinib -0.064 | [10] -0.021 | [11] 0.006 | [12] -0.004 | [13] -0.035 | [14] -0.011 | [15] 0.036 | [16] -0.056

IFNGR1 (UniProt P15260)
UniProt P15260, sequence (P15260 whole entry, looked up): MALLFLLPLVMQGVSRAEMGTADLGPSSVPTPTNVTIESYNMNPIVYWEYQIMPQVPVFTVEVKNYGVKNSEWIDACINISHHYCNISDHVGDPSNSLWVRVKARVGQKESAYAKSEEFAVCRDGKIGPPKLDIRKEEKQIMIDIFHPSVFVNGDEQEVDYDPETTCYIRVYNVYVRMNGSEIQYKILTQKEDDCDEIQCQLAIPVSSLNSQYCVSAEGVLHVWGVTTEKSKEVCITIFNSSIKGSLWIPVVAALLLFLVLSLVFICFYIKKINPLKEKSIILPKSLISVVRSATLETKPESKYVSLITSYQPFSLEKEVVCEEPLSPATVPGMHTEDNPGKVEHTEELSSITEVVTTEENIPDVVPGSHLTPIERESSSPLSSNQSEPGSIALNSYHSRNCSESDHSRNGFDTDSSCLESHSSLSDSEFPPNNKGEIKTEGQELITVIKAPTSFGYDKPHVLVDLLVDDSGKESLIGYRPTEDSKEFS
inactive: erlotinib 0.06 | [1] -0.064 | [2] 0.07 | [3] -0.134 | [4] -0.127 | [5] -0.021 | [6] -0.264 | [7] -0.075 | [8] 0.073 | IRAK-1-4 Inhibitor I 0.107 | ibrutinib -0.033 | [9] -0.12 | ralimetinib -0.018 | [10] -0.256 | [11] -0.014 | [12] 0.162 | [13] -0.077 | [14] 0.017 | [15] 0.073 | [16] -0.213
